SMILES strings stand for the structures. Records with an inconclusive call do not appear. Activity calls are given as the source filed them. Unless noted, calls come from the whole dose curve; as a rule, active = well fitted inhibition curve with a large enough effect; inconclusive = small, poorly fitted or top-dose-only effect; inactive = flat fitted curve, though single readings scatter.

Assay [1] is described as follows: qHTS for identification of novel therapeutic agents for treatment of microphthalmiaassociated transcription factor (MiT) renal cell carcinoma (RCC) (AID 1963991; calls by dose curve; note: potency is the fitted concentration of half-maximal effect). As to conditions: CellTiter-Glo, 48 h; for z-score: stronger effect = lower value. The procedure, abridged:
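Three TFE3-fusion RCC cell lines (UOK109, UOK124, UOK145), 500 cells/well, were exposed to the 1912-compound MIPE 4.0 library for 48 hours at 37 C. Viability was read by CellTiter-Glo luminescence, normalised to DMSO (100%) and empty wells (0%), with 11-concentration curve fits.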
(In general: Quantitative high-throughput screening tests each substance at several concentrations.)

A short description of assay [2]: qHTS profiling for inhibitors of Plasmodium falciparum proliferation (AID 504749).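 For activity, negative = inhibition: 0% = DMSO vehicle and full inhibition = artemisinin control.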 Note: nearly all actives have a fitted effect of over 60% in size. Note: potency is the fitted concentration of half-maximal effect. As to conditions: P. falciparum in erythrocytes, SYBR Green DNA, 72 h. In a few lines: (§1)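 Readout was DNA-dye fluorescence from lysed cultures, ex 485/em 535 nm. Parasitized red cells had grown 72 h with compound; data scaled between 0.29 uM artemisinin and DMSO wells and corrected using vehicle-only plates.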

The test system of a further assay is 3D7. The assay is described as above. As to conditions: P. falciparum in erythrocytes, SYBR Green DNA, 72 h; series mostly up to 28.7 µM. The procedure, abridged: as §1
The subject of another assay is AA1029. Described as above. As to conditions: P. falciparum in erythrocytes, SYBR Green DNA, 72 h; series mostly up to 28.7 µM. In a few lines:
as §1

For a further assay, the system named is AS120. The description is as above. As to conditions: P. falciparum in erythrocytes, SYBR Green DNA, 72 h; series mostly up to 28.7 µM. The procedure, abridged:
as §1

The subject of the next assay is ATS189. Described as above. As to conditions: P. falciparum in erythrocytes, SYBR Green DNA, 72 h; series mostly up to 28.7 µM. In a few lines:
as §1

The next assay relates to ATS95. Described as above. As to conditions: P. falciparum in erythrocytes, SYBR Green DNA, 72 h; series mostly up to 28.7 µM. In a few lines:
as §1

A further assay deals with C2A. Described as above. As to conditions: P. falciparum in erythrocytes, SYBR Green DNA, 72 h; series mostly up to 28.7 µM. The procedure, abridged:
as §1

In the next assay the test system is CP185. The assay is described as above. As to conditions: P. falciparum in erythrocytes, SYBR Green DNA, 72 h; series mostly up to 28.7 µM. The procedure, abridged: as §1
For the next assay, the system named is CP191. The assay is described as above. As to conditions: P. falciparum in erythrocytes, SYBR Green DNA, 72 h; series mostly up to 28.7 µM. The procedure, abridged:
as §1

In the next assay the test system is CP194. Described as above. As to conditions: P. falciparum in erythrocytes, SYBR Green DNA, 72 h; series mostly up to 28.7 µM. The procedure, abridged: as §1
For the next assay, the system named is CP203. The description is as above. As to conditions: P. falciparum in erythrocytes, SYBR Green DNA, 72 h; series mostly up to 28.7 µM. The procedure, abridged:
as §1

For a further assay, the system named is CP215. Described as above. As to conditions: P. falciparum in erythrocytes, SYBR Green DNA, 72 h; series mostly up to 28.7 µM. The procedure, abridged:
as §1

The next assay has as its system CP217. The assay is described as above. As to conditions: P. falciparum in erythrocytes, SYBR Green DNA, 72 h; series mostly up to 28.7 µM. The procedure, abridged:
as §1

Another assay has as its system 7G8. The description is as above. As to conditions: P. falciparum in erythrocytes, SYBR Green DNA, 72 h; series mostly up to 28.7 µM. In a few lines: as §1
The test system of the next assay is CP192. The assay is described as above. As to conditions: P. falciparum in erythrocytes, SYBR Green DNA, 72 h; series mostly up to 28.7 µM. The procedure, abridged:
as §1

In the next assay the test system is CP201. Described as above. As to conditions: P. falciparum in erythrocytes, SYBR Green DNA, 72 h; series mostly up to 28.7 µM. In a few lines:
as §1

The next assay has as its system CP211. The assay is described as above. As to conditions: P. falciparum in erythrocytes, SYBR Green DNA, 72 h; series mostly up to 28.7 µM. The procedure, abridged: as §1
Assay [3] can be described thus: qHTS drug screen for cell cycle checkpoint inhibitors in PARPi-resistant BRCA-mutant ovarian cancer cell lines. (AID 1963452; calls by dose curve). As to conditions: PEO1/OlaR viability, CellTiter-Glo luminescence, 96 h, stronger effect = lower value. The procedure, abridged: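 PEO1, PEO4 and PEO1/OlaR ovarian cancer cells, 600 per well, exposed 96 h at 37C to a dilution series. Viability read by CellTiter-Glo luminescence, normalized to DMSO and empty wells; activity summarized as Z-AUC.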

Setting [4] is: TFE3-RCC UOK109 viability, measured here: UOK109 Z-AUC.
The mark [5] stands for this setting: TFE3-RCC viability, measured here: UOK124 Z-AUC.
Where [6] appears, read: TFE3-RCC viability, measured here: UOK145 Z-AUC.
Setting [7] is: at 28.7 µM (top of the series), parasite line A.
The mark [8] stands for this setting: at 28.7 µM (top of the series), parasite line B.

In the case of `Cc1nc(-c2ccc(OCC(C)C)c(C#N)c2)sc1C(=O)O`, the z-score is 1.16 in [1] (setting [4]), 0.952 in assay [1] (setting [5]) and 0.581 in assay [1] (setting [6]).

Consider `Cc1cc(=O)c2c(O)c3c(O)cc(=O)c4c3c3c(cc(O)c1c23)C(C)(C)C=4O`, for which the Potency in assay [2] (parasite line A) is 2510 nM (active); in [2] (parasite line B), 1000 nM (active); in the assay with 3D7, 1580 nM (active); in the assay with AA1029, 1780 nM (active); in the assay on AS120, 1780 nM (active); with ATS189, 1410 nM (active). In addition, the Potency in the assay with ATS95 was 2000 nM (active); with C2A, 1580 nM (active); with CP185 it was 1580 nM (active); in the assay on CP191, 1120 nM (active); with CP194, 2690 nM (active); with CP203, 1900 nM (active). For the same compound, the Potency with CP215 is 2390 nM (active); in the assay with CP217, 891 nM (active).

Turning to `CCC[C@@H]1C[C@@H](C(=O)N[C@@H]([C@H]2O[C@H](SC)[C@H](O)[C@@H](O)[C@H]2O)[C@@H](C)O)N(C)C1`, the Potency result in the assay with ATS189 is “inactive”. Moreover, the Potency in the assay on CP215 is 2690 nM (active).

In the case of `Cc1nc2n(c(=O)c1CCN1CCC(c3noc4cc(F)ccc34)CC1)CCCC2`, the values for the z-score in assay [1] (setting [4]), in assay [1] (setting [5]) and in assay [1] (setting [6]) were 0.0752, 0.441 and 0.372, respectively. Further, the activity, negative = inhibition is 8.34% (inactive) in assay [2] (setting [7]) and 15.8% (inactive) in assay [2] (setting [8]). For the same compound, the Potency entry in the assay on 3D7, in the assay on AA1029, in the assay on AS120, in the assay on ATS189, in the assay with ATS95 and with C2A was “inactive” each time. Further, the Potency result in the assay with CP185, with CP191, in the assay on CP192, in the assay on CP194, in the assay on CP201 and in the assay on CP203 was “inactive” in each case. Besides, the Potency result with CP211, in the assay with CP215 and with CP217 was “inactive” in each case. Further, the Potency with 7G8 was 10000 nM (active).

Regarding `N=C(N=C(N)N)N1CCOCC1`, the activity, negative = inhibition in [2] (at 12.8 µM (top of the series), parasite line A) was -9.52% (inactive); in assay [2] (at 12.8 µM (top of the series), parasite line B), 11.1% (inactive). In addition, the Potency result with 3D7, in the assay on 7G8, with AA1029, in the assay with ATS189, in the assay on ATS95 and in the assay on C2A was “inactive” throughout. Also, the Potency entry with CP185, in the assay with CP191, in the assay on CP192, in the assay on CP194, in the assay on CP201 and in the assay on CP203 was “inactive” in each case. Also, the Potency entry in the assay with CP211, with CP215 and with CP217 was “inactive” each time.

With `N=C(N)c1ccc2cc(OC(=O)c3ccc(N=C(N)N)cc3)ccc2c1`, the Z-AUC is 0.0758 (inactive) in [3], 0.542 in [3] (measured here: PEO1 parental Z-AUC) and 0.795 in [3] (measured here: PEO4 Z-AUC). Besides, the Potency in the assay on 7G8 was 11200 nM (active); in the assay with CP191, 3980 nM (active). In addition, the Potency result in the assay on CP192 was “inactive”.

On to `CCOC(=O)C(C)Oc1cccc2c(=O)n(CC(=O)Nc3ccc4c(c3)OCCO4)ccc12` (stereo not given), for which the figures for the z-score in [1] (setting [4]), in [1] (setting [5]) and in [1] (setting [6]) were 0.811, 0.396 and 0.65, respectively.

For `CC(=O)O[C@H]1C(=O)[C@@]2(C)C([C@H](OC(=O)c3ccccc3)[C@]3(O)C[C@H](OC(=O)[C@H](O)[C@@H](NC(=O)c4ccccc4)c4ccccc4)C(C)=C1C3(C)C)[C@]1(OC(C)=O)CO[C@@H]1C[C@@H]2O` (stereo not given in full), in assay [1] (TFE3-RCC UOK109 viability, active = Z-AUC below -0.8 in all three lines), the Potency was 41.8 nM (active). The z-score is -1.4 in assay [1] (setting [4]), -1.86 in assay [1] (setting [5]) and -1.46 in assay [1] (setting [6]).

With `CN(C)CCc1c[nH]c2ccc(Cn3cncn3)cc12`, the figures for the z-score in assay [1] (setting [4]), in assay [1] (setting [5]) and in [1] (setting [6]) were 0.0634, 0.723 and 0.764, respectively. Also, the activity, negative = inhibition is 15.9% (inactive) in assay [2] (setting [7]) and -0.428% (inactive) in [2] (setting [8]). Moreover, the Potency entry in the assay with 3D7, in the assay on 7G8, in the assay with AA1029, with AS120, in the assay on ATS189 and in the assay with ATS95 was “inactive” each time. In addition, the Potency result with C2A, with CP185, in the assay on CP191, with CP192, with CP194 and with CP201 was “inactive” throughout. In addition, the Potency result with CP211, in the assay on CP215 and in the assay with CP217 was “inactive” in each case.

These data come from PubChem BioAssay (NCATS).
